Assay results from PubChem BioAssay AID1159580 (chemical genetic matrix, 2015).
Where “and” joins values, the source holds several entries; their conditions need not be identical. Identical values can stand only once. In all, about 5,500 compounds went through this assay and about 2,000 (36%) were called active. Not shown: some 18% with an inconclusive outcome. No stated cut-off is given here; in the data, active means normalized growth mostly below about 0.91 (no sharp cut-off); inconclusive means no clear call, values can overlap the other calls; inactive means mostly above about 0.92. This is one part of the list.

Test: chemical genetic growth profiling, strain panel (AID 1159580);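 further: tested at 20 µM; growth read once vehicle control cultures reached saturation at 30 °C; 1 = growth at the plate median or of vehicle wells; lower values mean less growth of the strain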
Conditions: S. cerevisiae deletion strains, growth OD

Measured: normalized growth

CCN(CC)CCNC(=O)c1cc(S(C)(=O)=O)ccc1OC
inactive: locus YAL013W, strain DEP1, active compounds read low 1 | locus YAL021C, strain ccr4, active compounds read low 0.979 | locus YAL026C, strain drs2, active compounds read low 0.976 | locus YAL030W, strain snc1, active compounds read low 0.955 | locus YAL040C, strain CLN3, active compounds read low 1.05 | locus YBL061C, strain skt5, active compounds read low 0.967 | locus YBR009C, strain hhf1, active compounds read low 0.989 | locus YBR021W, strain FUR4, active compounds read low 1.02 | locus YBR023C, strain chs3, active compounds read low 0.968 | locus YBR171W, strain sec66, active compounds read low 0.955 | locus YBR229C, strain ROT2, active compounds read low 1.01 | locus YBR231C, strain swc5, active compounds read low 0.974 | locus YBR279W, strain paf1, active compounds read low 0.969 | locus YCL011C, strain gbp2, active compounds read low 0.945 | locus YCL016C, strain dcc1, active compounds read low 0.971 | locus YCL029C, strain bik1, active compounds read low 1.01 | locus YCL061C, strain MRC1 (second series), active compounds read low 0.991 | locus YCL061C, strain MRC1, active compounds read low 0.982 | locus YCL069W, strain vba3, active compounds read low 0.984 | locus YCR088W, strain abp1, active compounds read low 0.967 | locus YDL005C, strain med2, active compounds read low 0.972 | locus YDL035C, strain GPR1, active compounds read low 1.02 | locus YDL040C, strain nat1, active compounds read low 0.976 | locus YDL074C, strain BRE1, active compounds read low 1 | locus YDL101C, strain DUN1, active compounds read low 1.01 | locus YDL134C, strain PPH21, active compounds read low 1.02 | locus YDL185W, strain tfp1, active compounds read low 1.01 | locus YDL192W, strain arf1, active compounds read low 1.01 | locus YDR001C, strain nth1, active compounds read low 0.953 | locus YDR069C, strain doa4, active compounds read low 0.974 | locus YDR101C, strain arx1, active compounds read low 0.991 | locus YDR137W, strain rgp1, active compounds read low 0.959 | locus YDR150W, strain NUM1, active compounds read low 1.01 and 0.998 | locus YDR159W, strain sac3, active compounds read low 0.978 | locus YDR162C, strain NBP2, active compounds read low 1.02 | locus YDR195W, strain ref2 0.965 | locus YDR297W, strain sur2, active compounds read low 0.967 | locus YDR318W, strain mcm21, active compounds read low 1.02 | locus YDR334W, strain swr1, active compounds read low 0.937 | locus YDR335W, strain msn5, active compounds read low 0.966 | locus YDR363W, strain ESC2, active compounds read low 0.973 | locus YDR388W, active compounds read low 1.02 | locus YDR392W, strain spt3, active compounds read low 0.902 | locus YDR502C, strain sam2, active compounds read low 1.01 | locus YEL003W, strain gim4, active compounds read low 0.979 | locus YEL037C, strain rad23, active compounds read low 0.971 | locus YEL061C, strain CIN8 (second series), active compounds read low 0.964 | locus YEL061C, strain CIN8, active compounds read low 1.01 | locus YER002W, strain NOP16, active compounds read low 1.01 | locus YER015W, strain faa2, active compounds read low 0.976 | locus YER016W, strain bim1, active compounds read low 0.988 | locus YER110C, active compounds read low 1.01 | locus YER111C, strain swi4, active compounds read low 0.966 | locus YER155C, strain BEM2 (second series), active compounds read low 0.978 | locus YER155C, strain BEM2, active compounds read low 1.01 | locus YER167W, strain BCK2, active compounds read low 1.02 | locus YFR010W, strain ubp6, active compounds read low 0.953 | locus YGL078C, strain dbp3, active compounds read low 1.01 | locus YGL086W, strain mad1, active compounds read low 1 | locus YGL167C, strain pmr1, active compounds read low 0.97 | locus YGL173C, strain kem1, active compounds read low 0.965 | locus YGL227W, strain vid30, active compounds read low 0.97 | locus YGL240W, strain doc1, active compounds read low 0.972 | locus YGL248W, strain PDE1, active compounds read low 1 | locus YGL253W, strain hxk2, active compounds read low 0.987 | locus YGR078C, strain PAC10, active compounds read low 0.998 | locus YGR135W, strain pre9, active compounds read low 1.03 | locus YGR229C, strain SMI1, active compounds read low 0.96 | locus YGR252W, strain gcn5, active compounds read low 0.996 | locus YHR013C, strain ard1, active compounds read low 0.95 | locus YHR027C, strain rpn1, active compounds read low 0.952 | locus YHR030C, strain SLT2, active compounds read low 1.01 and 0.98 | locus YHR079C, strain IRE1 (second series), active compounds read low 1.01 | locus YHR079C, strain IRE1, active compounds read low 0.998 | locus YHR094C, strain hxt1, active compounds read low 1.01 | locus YHR129C, strain ARP1, active compounds read low 1.01 | locus YHR142W, strain chs7, active compounds read low 0.928 | locus YHR200W, strain rpn10, active compounds read low 1.01 | locus YIL066C, strain RNR3, active compounds read low 1.02 | locus YIL073C, strain SPO22, active compounds read low 1.1 | locus YIL125W, strain kgd1, active compounds read low 1.02 | locus YIR030C, strain dcg1, active compounds read low 1.01 | locus YJL092W, strain hpr5, active compounds read low 0.979 | locus YJL095W, strain BCK1 (second series), active compounds read low 0.972 | locus YJL095W, strain BCK1, active compounds read low 0.997 and 0.978 | locus YJL115W, strain asf1, active compounds read low 0.954 | locus YJL129C, strain trk1, active compounds read low 0.986 | locus YJL134W, strain LCB3, active compounds read low 1.01 | locus YJL154C, strain vps35, active compounds read low 0.95 | locus YJL164C, strain tpk1, active compounds read low 0.981 | locus YJL166W, strain qcr8, active compounds read low 0.931 | locus YJL168C, strain set2, active compounds read low 1.01 | locus YJL187C, strain SWE1 (second series), active compounds read low 0.999 | locus YJL187C, strain SWE1, active compounds read low 0.974 | locus YJR043C, strain POL32, active compounds read low 1.01
